This is an account of results in PubChem BioAssay AID977607 (Broad Institute, 2014).

Among all 1,500 compounds or so, about 460 (31%) were called active. Inconclusive results (about 1%) are left out. The list is a sample of the results. Measured potencies and affinities stand elsewhere. A number with no mark means an inactive call.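 Rule for the calls: active = curve reaches 40% activation over neutral controls at an AC40 no higher than the top valid tested concentration; inconclusive = no clear call, values can overlap the other calls; inactive = signal moving opposite to the expected increase, and the rest.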

The assay can be described thus: activators of glucose-dependent insulin secretion, dose response, cell-based, INS-1E, Gaussia luciferase, luminescence, cherry-pick, set 2 (AID 977607).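 Note: 0% = median of the plate neutral control wells.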 The settings on record: INS-1E GLuc insulin secretion reporter, 2-3 h, hits give high values; at 35 µM, 100% = signal doubled over neutral wells unless noted.
As to `COc1ccc(CNC(=O)CN2C(=O)NC3(CCCCCC3)C2=O)cc1`, the max activation was -13.8% [at 0.005 µM, 100% = signal doubled over neutral wells].
For the compound `CCC(O)c1nc2ccccc2n1CCc1ccccc1` (stereo unspecified), the max activation is -18.7% [at 0.005 µM, 100% = signal doubled over neutral wells].
In the case of `CC1Cc2ccccc2N1C(=S)NC(=O)c1cccc(Br)c1` (stereo unspecified), the max activation is -15.5% [at 0.005 µM, 100% = signal doubled over neutral wells].
Next, `CCOC(=O)c1nc2nc(-c3cccs3)cc(C(F)(F)F)n2n1`: -16% [at 0.135 µM, 100% = signal doubled over neutral wells].
Turning to `Cc1c(Cc2ccccc2)sc(NC(=O)C(C)(C)C)c1C(N)=O`, the max activation is -18.8% [at 0.015 µM, 100% = signal doubled over neutral wells].
Turning to `COc1ccc(/C(C)=N/Nc2ccc(C(=O)O)cc2)cc1OC`, the max activation was 24.3%.
For `COc1ccc(C(=O)/C=C2\NCCc3cc(OC)c(OC)cc32)cc1OC` the value was 24%; for `C=CCN1C(=O)c2n[nH]c(COC)c2C1c1ccc(F)cc1` (stereo unspecified), -25.3% [at 0.015 µM, 100% = signal doubled over neutral wells].
As for `Cc1cc(=O)oc2c3c(cc(OCC(=O)NC(C)C)c12)OC(C)(C)CC3`, the max activation is 34% [at 0.42 µM, 100% = signal doubled over neutral wells].
Next, `CC(=O)Nc1ccc(-c2ccnc3c2CC(C)(C(=O)Nc2cccc(OC(F)(F)F)c2)O3)cc1` (stereo unspecified): -44.4%.
Next, `Nn1c(-c2ccccc2)cc(-c2ccccc2)cc1=O`: 27.3%; `CNc1nc(OCC#N)nc(N2CCCCC2)n1`: 25%; `COc1cc2c(cc1OC)CN(C(=O)Cc1ccccc1)CC2`: -21.2%.
In the case of `COc1ccc(C(=O)N2CCc3cc(OC)c(OC)cc3C2c2ccc(OC)c(OC)c2)cc1OC` (stereo unspecified), the max activation is 24.4% [at 0.005 µM, 100% = signal doubled over neutral wells].
`Cc1ccccc1SC1CCN(C(=O)C2CCC(=O)N(C3CC3)C2)CC1` (stereo unspecified): the max activation is -25.3%.
In the case of `CCOc1ccc(OCCC(=O)N(CC)CC(=O)NCc2cccs2)cc1`, the max activation is -21% [at 11 µM, 100% = signal doubled over neutral wells].
For the compound `O=C(CC(NC(=O)c1ccccc1)c1ccccc1)Nc1cccc2ccccc12` (stereo unspecified), the max activation was -27.5%.
Turning to `Nc1[nH]c(C(=O)c2ccccc2)c(-c2c(F)cccc2F)c1C(=O)c1ccc(Cl)c(Cl)c1`, the max activation is 53.9%.
For `C#Cc1cccc(-n2nnc(C(=O)OC)c2-c2ccccc2)c1` the value was -13.8% [at 0.42 µM, 100% = signal doubled over neutral wells]; for `COc1ccc(CCC(=O)NC2CCC(C)CC2)cc1` (stereo unspecified), -13.6% [at 0.135 µM, 100% = signal doubled over neutral wells]; for `COC(=O)C1=C(C)NC(=S)NC1c1ccc(OC)cc1` (stereo unspecified), -18.4% [at 0.135 µM, 100% = signal doubled over neutral wells].
For `c1ccc2c(NCC3CCCO3)nc(N3CCCCC3)nc2c1` (stereo unspecified) the value was -16.1% [at 3.8 µM, 100% = signal doubled over neutral wells]; for `CC1=CC(c2ccccc2)n2nc(NC(=O)CCC(=O)O)nc2N1` (stereo unspecified), -12.8% [at 1.2 µM, 100% = signal doubled over neutral wells].
For `CC(=O)c1ccc(OCC(=O)N(C2CCCCC2)C2CCS(=O)(=O)C2)cc1` (stereo unspecified) the value was -11% [at 0.0016 µM, 100% = signal doubled over neutral wells].
For `CN(C)CCCN(C(=O)CCOc1ccccc1)c1nc2ccc(F)cc2s1`, the max activation was -14.1% [at 0.015 µM, 100% = signal doubled over neutral wells].
Next, `COc1cc2c(cc1OC)CN(C(=O)CNS(=O)(=O)c1ccc(C)c(C)c1)CC2`: 13.4% [at 11 µM, 100% = signal doubled over neutral wells]; `CCN(Cc1ccccc1)S(=O)(=O)c1ccc(C(=O)Nc2nnc(C)o2)cc1`: 39.3% [at 3.8 µM, 100% = signal doubled over neutral wells].
As for `COc1ccccc1-c1cnc2c(c1)C(=O)N([C@H](C)CO)C[C@@H](C)[C@@H](CN(C)C(C)=O)O2`, the max activation is 35.5% [at 0.015 µM, 100% = signal doubled over neutral wells].
Next, `O=C(NC1CCCCC1)c1cccnc1Sc1ccccc1`: -28.1% [at 0.015 µM, 100% = signal doubled over neutral wells].
Regarding `CCCCc1nc(NCCN)c(C#N)c2c1CSC(C)(C)C2`, the max activation was -17.6% [at 0.046 µM, 100% = signal doubled over neutral wells].
With `O=C(NC(=S)NCC1CCCO1)c1ccc(Cl)cc1Cl` (stereo unspecified), the max activation was -19.4% [at 0.005 µM, 100% = signal doubled over neutral wells].
Next, `O=C(Nc1ccc(Br)cc1)c1cc2ccccn2n1`: -31.1% [at 0.42 µM, 100% = signal doubled over neutral wells]; `O=C(OCc1c(-c2ccccc2)ncc2ccccc12)c1cccs1`: -36.4% [at 11 µM, 100% = signal doubled over neutral wells]; `CCc1nc2ccc(C(=O)N(C)CCCN(C)C)cn2c1N(C=O)CCC(C)C`: -21.2% [at 1.2 µM, 100% = signal doubled over neutral wells].
For `O=C(O)CNS(=O)(=O)c1ccc2c(c1)Cc1cc(S(=O)(=O)NCC(=O)O)ccc1-2` the value was -16.4% [at 0.0016 µM, 100% = signal doubled over neutral wells]; for `Cc1cc(-c2ccc(Br)cc2)n2nc(C)cc2n1`, -25.9% [at 0.005 µM, 100% = signal doubled over neutral wells]; for `c1ccc(-c2nc(NCC3CC3)nc3ccsc23)cc1`, -19.8%.
Next, `COc1cc2[nH]c(-c3ccc(C)cc3)cc(=O)c2cc1OC`: -18.5% [at 3.8 µM, 100% = signal doubled over neutral wells]; `CC(=O)NN1C(=O)c2ccccc2NC1c1ccccc1O` (stereo unspecified): -23.9% [at 0.42 µM, 100% = signal doubled over neutral wells].
Turning to `O=C(Cn1nnc(-c2ccccc2)n1)N=Nc1c(O)[nH]c2ccccc12`, the max activation was 32.5%.
In the case of `COc1ccc2nc3ccccc3nc2c1NC(=O)c1ccc(Cl)cc1`, the max activation was -10.8% [at 0.046 µM, 100% = signal doubled over neutral wells].
Next, `COc1cc(Cl)c(C)cc1NC(=O)c1ccccc1NC(=O)CN1CCN(C(C)=O)CC1`: -25.4% [at 3.8 µM, 100% = signal doubled over neutral wells].
As to `COc1cc2c(cc1OC)C(Nc1ccccc1)=NC(C)(C)C2`, the max activation is -20.4% [at 0.005 µM, 100% = signal doubled over neutral wells].
Next, `Cc1cc(Oc2cccnc2)ccc1NC(=O)Cc1cn(C)c2ccccc12`: -32.7%; `Cc1cc(C(=O)NC(C)CCC(C)C)c2ccccc2n1` (stereo unspecified): 29.7% [at 1.2 µM, 100% = signal doubled over neutral wells]; `O=C(Nc1ccccc1C(=O)N/N=C/c1ccccc1)c1ccco1`: -16.8% [at 0.0016 µM, 100% = signal doubled over neutral wells].
For the compound `CCCCNC(=O)C1(C)CCN1C(=O)Cc1cccc2ccccc12` (stereo unspecified), the max activation is 11.1% [at 0.015 µM, 100% = signal doubled over neutral wells].
Next, `CCNC(=O)C1(C)CCCN1Cc1cccc(C(F)(F)F)c1` (stereo unspecified): -24%.
On to `CCOc1ccc(C(=O)NCC(=O)Nc2cc(C)ccn2)cc1OCC`, for which the max activation is -21.2% [at 11 µM, 100% = signal doubled over neutral wells].
In the case of `Cn1c(=O)n(Cc2ccccc2Br)c2ccccc21`, the max activation was 20.4% [at 0.0016 µM, 100% = signal doubled over neutral wells].
As to `O=c1[nH]nc(-c2ccc(F)cc2)cc1Cc1cccs1`, the max activation was 13.5% [at 3.8 µM, 100% = signal doubled over neutral wells].
For the compound `Clc1ccc(-c2cc(CN3CCOCC3)no2)cc1`, the max activation was -22.2% [at 11 µM, 100% = signal doubled over neutral wells].
Next, `CCNc1nc(NCC)nc(N(C)/N=C/c2ccco2)n1`: 24.3% [at 11 µM, 100% = signal doubled over neutral wells]; `COc1cc(C(C(=O)NC2CCCC2)N(Cc2ccco2)C(=O)c2snc(C(N)=O)c2N)cc(OC)c1OC` (stereo unspecified): 22.3% [at 0.015 µM, 100% = signal doubled over neutral wells]; `COc1ccc(C2C3CCCCC3(O)CCN2C(=O)c2cccs2)cc1` (stereo unspecified): -22.1% [at 0.046 µM, 100% = signal doubled over neutral wells].
Next, `CC1CCC(NCCNC(=O)c2ccco2)CC1` (stereo unspecified): -20.4%.
